Records with an inconclusive call do not appear. Calls of active or inactive are those of the source. Calls follow the shape of the dose curve; as a rule, active = well fitted inhibition curve with a large enough effect; inconclusive = small, poorly fitted or top-dose-only effect; inactive = flat fitted curve, though single readings scatter.
These molecules were tested against Luciferin 4-monooxygenase (Photinus pyralis) (UniProt P08659) (assay: Counterscreen Assay for Enhancers of SMN2 Splice Variant Expression: Interaction with Luciferase Reporter). Conditions: purified firefly luciferase, luminescence, 5 min; series mostly up to 51 µM; activity change, negative = inhibition: at the top concentration.
Sequence of Luciferin 4-monooxygenase (Photinus pyralis) (P08659 whole entry, looked up, canonical isoform): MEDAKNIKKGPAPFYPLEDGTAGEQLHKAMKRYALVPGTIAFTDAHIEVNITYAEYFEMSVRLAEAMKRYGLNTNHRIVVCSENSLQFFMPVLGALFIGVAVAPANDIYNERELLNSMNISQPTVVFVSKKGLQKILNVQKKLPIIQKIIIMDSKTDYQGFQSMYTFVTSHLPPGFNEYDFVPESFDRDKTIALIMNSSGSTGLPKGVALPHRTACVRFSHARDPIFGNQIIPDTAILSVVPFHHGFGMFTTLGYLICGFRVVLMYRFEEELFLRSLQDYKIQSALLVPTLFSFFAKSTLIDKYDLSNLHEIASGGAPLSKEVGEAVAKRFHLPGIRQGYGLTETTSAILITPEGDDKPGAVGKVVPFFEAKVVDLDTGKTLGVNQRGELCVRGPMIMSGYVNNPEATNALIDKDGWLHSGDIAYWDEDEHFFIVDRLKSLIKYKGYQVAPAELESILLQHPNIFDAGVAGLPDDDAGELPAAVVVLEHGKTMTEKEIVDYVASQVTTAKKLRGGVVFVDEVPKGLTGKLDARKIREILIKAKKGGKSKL
Text: NIH Chemical Genomics Center [NCGC] NIH Molecular Libraries Probe Production centers Network [MLPCN] MLPCN Grant: R03 MH084179-01 Assay Submitter (PI): Elliot Androphy NCGC Assay Overview: Spinal muscular atrophy (SMA) is caused by insufficient levels of the survival motor neuron protein SMN. The SMN locus on chromosome 5q13 contains two inverted copies of SMN called SMN1 and SMN2 which are 99% identical at the amino acid level. SMN1 is a fully functional protein and SMN2 skips exon 7 90% of the time. Skipping of exon 7 produces non-functional protein product. 10% of the SMN2 protein includes exon 7 and is fully functional. In the SMA disease state, mutations in the SMN1 locus are the cause of the disease state. Because only 10% of SMN2 is of the fully functional form, it is not sufficient to overcome the deficiency produced by the loss of the SMN1 product. A therapy that either increases the amount of SMN2 product made increases the inclusion of exon 7 has been proposed for the treatment of SMA. We have designed an assay to identify small molecules that can increase the amount of functional SMN2 product by appending a luciferase reporter gene after the native SMN2 gene, such that inclusion of exon 7 in the expressed product places the luciferase sequence in frame, thus generating functional luciferase enzyme. One potential source of false positives in the primary screening assay is stabilization of the reporter luciferase via direct binding. […]
NCGC Assay Protocol Summary: The primary screen utilizes a luciferase reporter gene assay, combining the promoter and splicing based cassettes in tandem with the major portion of the native SMN1 cDNA, and then transfected into HEK293 cells. […] Sequence, Parameter, Value, Description (1) Reagent, 2.5 uL, Enzyme in buffer (note A) (2) Compound, 23 nL, From stock solutions (3) Time, 5 minutes, Room temp (4) Reagent#2.5 ul, Luciferase detection reagent (note B) (5) Detector, 1 sec integrate, Luminescent read on Viewlux (note C) Sigma enzyme (1 mg) considered to be MW 61,000 diluted in 357 ul assay buffer to 50 uM stock. […]
O=C(C1CCN(c2nc3ccc(Br)cc3s2)CC1)N1CCC2(CC1)OCCO2 was tested, and the Potency was 7.08 µM (active).
In the case of CC[C@]1(O)CC(O[C@@H]2CC(N(C)C)C(O)C(C)O2)c2c(cc3c(c2O)C(=O)c2c(O)cccc2C3=O)C1C(=O)OC (stereo partly drawn), the “activity change, negative = inhibition” value was 6.06% (inactive).
In the case of C[C@@H]1O[C@@H](O[C@H]2C[C@@H](O)[C@]3(CO)[C@H]4[C@H](O)C[C@]5(C)[C@@H](C6COC(=O)C6)CC[C@]5(O)[C@@H]4CC[C@]3(O)C2)[C@H](O)[C@H](O)[C@H]1O (stereo partly drawn), the activity change, negative = inhibition was 13.4% [at 48.7 pM] (inactive).

From PubChem BioAssay AID1733 (National Center for Advancing Translational Sciences (NCATS), 2009)
